Source: PubChem BioAssay (Tox21)
Values joined by “and” are separate entries in the source; they are usually repeats but may differ in a detail not shown here. Equal entries are not always repeated. Records with an inconclusive call do not appear. A call without a number means that no potency is given here. Where a structure was tested more than once in an assay, its records may differ in their call. Active and inactive are the calls of the source. Unless noted, calls follow the shape of the dose curve; as a rule, active = well fitted curve in the direction sought with a large enough effect in the repeat runs; inconclusive = weak or mixed curves; inactive = no such curve, though single readings can be large; an effect the other way counts as inactive or inconclusive.

Key:
[1] = qHTS assay to identify small molecule agonists of the peroxisome proliferator-activated receptor delta (PPARd) signaling pathway - cell viability counter screen (AID 743211); also: nearly all actives have a fitted effect of over 55% in size; also: potency is read from the fitted curve at half-maximal effect
Summary of the method: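 Viability was measured as CellTiter-Glo luminescence (30 min, room temperature) in the same wells as the beta-lactamase readout. GeneBLAzer PPARd UAS-bla HEK293H cells received compound after 5 h plating and were incubated 17 h at 37 C.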

[2] = biological target: Peroxisome proliferator-activated receptor delta (Homo sapiens) (UniProt Q03181); assay: qHTS assay to identify small molecule agonists of the peroxisome proliferator-activated receptor delta (PPARd) signaling pathway (AID 743212; calls by dose curve)
Chain of Peroxisome proliferator-activated receptor delta (Homo sapiens) (Q03181 whole entry, looked up): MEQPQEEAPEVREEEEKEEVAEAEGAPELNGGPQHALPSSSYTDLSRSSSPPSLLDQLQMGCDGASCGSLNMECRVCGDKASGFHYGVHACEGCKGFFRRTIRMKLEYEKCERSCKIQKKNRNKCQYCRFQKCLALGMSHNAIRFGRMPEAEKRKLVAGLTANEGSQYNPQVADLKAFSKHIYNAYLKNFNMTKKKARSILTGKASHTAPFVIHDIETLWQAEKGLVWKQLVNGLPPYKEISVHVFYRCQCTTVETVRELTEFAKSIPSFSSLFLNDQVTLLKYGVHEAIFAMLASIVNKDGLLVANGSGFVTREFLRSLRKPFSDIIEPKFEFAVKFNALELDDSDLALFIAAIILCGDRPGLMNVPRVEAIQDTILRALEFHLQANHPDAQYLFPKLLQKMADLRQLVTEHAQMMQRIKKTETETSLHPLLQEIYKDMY
Summary of the method: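 Beta-lactamase reporter read by fluorescence (LiveBLAzer B/G FRET, 2 h, room temperature). Test agents, in DMSO, incubated at 37 C with PPARd-bla HEK293H cells.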

[3] = qHTS assay to identify small molecule antagonists of the peroxisome proliferator-activated receptor delta (PPARd) signaling pathway - cell viability counter screen (AID 743213); also: nearly all actives have a fitted effect of over 50% in size; also: potency is read from the fitted curve at half-maximal effect
Summary of the method: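 Same-well viability: cells pre-incubated 5 h, dosed with compound plus 300 nM L165041, kept 17 h at 37 C, FRET substrate 2 h RT, then CellTiter-Glo 30 min RT and luminescence.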

[4] = biological target: Peroxisome proliferator-activated receptor delta (Homo sapiens) (UniProt Q03181); assay: qHTS assay to identify small molecule antagonists of the peroxisome proliferator-activated receptor delta (PPARd) signaling pathway (AID 743215; active = well fitted inhibition curve with a large enough effect in the signal ratio in the repeat runs, not every such curve was filed as active; the % refers to the signal ratio;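 also: cells stimulated with agonist L165041 at 300 nM final during compound exposure; series mostly up to about 62 µM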)
Summary of the method: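 Screen format: qHTS, antagonist mode. HEK293H PPARd-bla cells received compound and 300 nM L165041 (final), 17 h, 37 C. Beta-lactamase detected via FRET substrate fluorescence, 2 h, room temperature.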

[5] = biological target: Bile acid receptor (Homo sapiens) (UniProt Q96RI1); assay: qHTS assay to identify small molecule antagonists of the farnesoid-X-receptor (FXR) signaling pathway (AID 743217; active = well fitted inhibition curve with a large enough effect in the signal ratio in the repeat runs, not every such curve was filed as active; the % refers to the signal ratio)
Chain of Bile acid receptor (Homo sapiens) (Q96RI1 whole entry, looked up): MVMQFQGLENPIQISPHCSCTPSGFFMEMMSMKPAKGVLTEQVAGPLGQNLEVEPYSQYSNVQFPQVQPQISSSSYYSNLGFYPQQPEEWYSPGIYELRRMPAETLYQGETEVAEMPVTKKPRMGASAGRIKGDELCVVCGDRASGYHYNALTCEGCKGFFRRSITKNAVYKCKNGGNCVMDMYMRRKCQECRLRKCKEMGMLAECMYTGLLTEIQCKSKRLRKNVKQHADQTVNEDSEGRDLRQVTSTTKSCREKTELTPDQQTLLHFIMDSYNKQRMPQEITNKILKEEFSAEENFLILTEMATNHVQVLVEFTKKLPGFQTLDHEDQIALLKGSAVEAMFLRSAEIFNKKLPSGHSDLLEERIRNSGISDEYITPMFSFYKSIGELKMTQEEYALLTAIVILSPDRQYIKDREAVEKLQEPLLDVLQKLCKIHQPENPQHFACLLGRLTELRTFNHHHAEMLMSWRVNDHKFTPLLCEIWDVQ
Summary of the method: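 Quantitative HTS, beta-lactamase reporter format: FXR-UAS-bla HEK 293T cells co-treated 16 h at 37 °C with compounds and 50 uM final chenodeoxycholic acid, then read by B/G FRET fluorescence.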

[6] = qHTS assay to identify small molecule agonists of the farnesoid-X-receptor (FXR) signaling pathway - cell viability counter screen (AID 743218); also: nearly all actives have a fitted effect of over 45% in size; also: potency is read from the fitted curve at half-maximal effect
Summary of the method: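 Same-well cytotoxicity check on FXR-UAS-bla HEK 293T cells: 5 h attachment, 16 h compound at 37 C, CellTiter-Glo luminescence read at room temperature after 30 min.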

[7] = biological target: Bile acid receptor (Homo sapiens) (UniProt Q96RI1); assay: qHTS assay to identify small molecule agonists of the farnesoid-X-receptor (FXR) signaling pathway (AID 743220; active = well fitted activation curve with a large enough effect in the signal ratio in the repeat runs, not every such curve was filed as active; the % refers to the signal ratio)
Summary of the method: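 FXR-UAS-bla HEK 293T cells carrying a UAS-driven beta-lactamase reporter were plated for 5 h at 37C/5% CO2, then exposed to DMSO-dissolved Tox21 10K compounds for 16 h at 37C. A LiveBLAzer B/G FRET substrate was loaded for 2 h at room temperature before fluorescence reading.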

[8] = qHTS assay to identify small molecule antagonists of the farnesoid-X-receptor (FXR) signaling pathway - cell viability counter screen (AID 743221; active = well fitted cell-killing curve with a large enough effect in the repeat runs, not every such curve was filed as active; also: nearly all actives have a fitted effect of over 50% in size; also: potency is read from the fitted curve at half-maximal effect)
Summary of the method: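 Cytotoxicity counter screen run in the FXR-bla reporter wells: HEK 293T cells exposed to compound with 50 uM (final) chenodeoxycholic acid for 16 h, 37 C, then viability measured by CellTiter-Glo luminescence after 30 min, room temperature.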

[9] = biological target: Vitamin D3 receptor (Homo sapiens) (UniProt P11473); assay: qHTS assay to identify small molecule agonists of the vitamin D receptor (VDR) signaling pathway (AID 743222; calls by dose curve)
Chain of Vitamin D3 receptor (Homo sapiens) (P11473 whole entry, looked up): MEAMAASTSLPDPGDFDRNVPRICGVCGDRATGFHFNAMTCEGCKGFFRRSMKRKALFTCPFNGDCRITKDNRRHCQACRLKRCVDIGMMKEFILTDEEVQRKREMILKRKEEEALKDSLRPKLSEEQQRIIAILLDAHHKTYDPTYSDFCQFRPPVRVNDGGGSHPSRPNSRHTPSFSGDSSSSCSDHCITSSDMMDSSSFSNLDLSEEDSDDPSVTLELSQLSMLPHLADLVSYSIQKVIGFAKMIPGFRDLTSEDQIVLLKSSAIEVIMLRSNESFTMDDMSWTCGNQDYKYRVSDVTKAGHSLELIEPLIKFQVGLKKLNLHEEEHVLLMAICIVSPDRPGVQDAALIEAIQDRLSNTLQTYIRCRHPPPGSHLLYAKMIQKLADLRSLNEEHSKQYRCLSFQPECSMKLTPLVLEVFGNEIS
Summary of the method: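 Using LiveBLAzer B/G FRET detection, agonism was scored in VDR-bla cells exposed overnight (16 h, 37C) to DMSO-dissolved compounds; substrate incubation was 2 h at room temperature.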

[10] = biological target: Vitamin D3 receptor (Homo sapiens) (UniProt P11473); assay: qHTS assay to identify small molecule antagonists of the vitamin D receptor (VDR) signaling pathway (AID 743223; active = well fitted inhibition curve with a large enough effect in the signal ratio in the repeat runs, not every such curve was filed as active; the % refers to the signal ratio; also: potency is read from the fitted curve at half-maximal effect)
Summary of the method: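 Antagonist mode: compound added to VDR-bla cells alongside agonist 1alpha,25-dihydroxyvitamin D3 (3 nM final), incubation 16 h at 37C. Read-out is LiveBLAzer FRET fluorescence, 2 h at room temperature.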

[11] = qHTS assay to identify small molecule agonists of the vitamin D receptor (VDR) signaling pathway - cell viability counter screen (AID 743224); also: series mostly up to about 63 µM; nearly all actives have a fitted effect of over 50% in size
Summary of the method: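 Counter screen for cytotoxicity: VDR-bla cells at 2,000 cells/well, 16 h compound exposure, then CellTiter-Glo luminescence after the beta-lactamase measurement.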

[12] = qHTS assay to identify small molecule antagonists of the vitamin D receptor (VDR) signaling pathway - cell viability counter screen (AID 743225); also: nearly all actives have a fitted effect of over 50% in size; also: potency is read from the fitted curve at half-maximal effect
Summary of the method: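 Cytotoxicity counter screen read by CellTiter-Glo luminescence (30 min, room temperature) in the same wells as the VDR-bla antagonist readout. HEK 293T VDR-UAS-bla cells had 16 h at 37C with compound and 3 nM (final) 1-alpha,25-dihydroxyvitamin D3, then 2 h with FRET substrate.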

[13] = qHTS assay to identify small molecule agonists of the NFkB signaling pathway - cell viability counter screen (AID 1159515; calls by dose curve; also: series mostly up to about 61 µM; nearly all actives have a fitted effect of over 55% in size)
Summary of the method: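 Counter screen run alongside the NFkB-bla agonist assay: ME-180 reporter cells exposed to compounds for 5 hr, then lysed with CellTiter-Glo in the same wells. Luminescence, read after 30 min, reflects viable cells.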

[14] = qHTS assay to identify small molecule agonists of the endoplasmic reticulum stress response signaling pathway (AID 1159516; active = well fitted activation curve with a large enough effect in the signal ratio in the repeat runs, not every such curve was filed as active; the % refers to the signal ratio)
Summary of the method: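 For this screen, HeLa cells stably carrying beta-lactamase under the ER stress response element received test compounds, positive controls or DMSO for 5 hr at 37 C; B/G FRET substrate was then added and dual-wavelength emission recorded.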

[15] = qHTS assay to identify small molecule agonists of the endoplasmic reticulum stress response signaling pathway - cell viability counter screen (AID 1159517; calls by dose curve)
Summary of the method: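 Cytotoxicity of test compounds toward ESRE-bla HeLa cells was assessed after 5 hr exposure. The luminescent CellTiter-Glo signal was measured 30 min after reagent addition.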

[16] = qHTS assay to identify small molecule antagonists of the retinoid-related orphan receptor gamma (ROR-gamma) signaling pathway - cell viability counter screen (AID 1159520); also: nearly all actives have a fitted effect of over 50% in size; also: potency is read from the fitted curve at half-maximal effect
Summary of the method: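 Tet-on ROR gamma CHO cells (1,000/well) were plated 4 hr, given compounds in DMSO for 2 hr at 37 C, then induced with 1 uM final doxycycline for 16 hr. Viability was read as ATP by CellTiter-Glo luminescence after 30 min.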

[17] = biological target: Nuclear receptor ROR-gamma (Homo sapiens) (UniProt P51449); assay: qHTS assay to identify small molecule antagonists of the retinoid-related orphan receptor gamma (ROR-gamma) signaling pathway (AID 1159521; also: nearly all actives have a fitted effect of over 50% in size; also: potency is read from the fitted curve at half-maximal effect)
Summary of the method: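 Antagonist read-out: drop in luminescence (ONE-Glo) from an RORE-LUC reporter in CHO cells with doxycycline-inducible ROR-gamma; 2 hr compound pretreatment, 1 uM doxycycline, 16 hr incubation at 37 C.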

[18] = qHTS assay to identify small molecule agonists of the AP-1 signaling pathway - cell viability counter screen (AID 1159525; calls by dose curve; also: nearly all actives have a fitted effect of over 55% in size; also: potency is read from the fitted curve at half-maximal effect)
Summary of the method: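 Each titration point was normalised to DMSO and tetra n-octyl ammonium bromide controls. The read was Cell Titer Glo luminescence after 30 min at RT, following 5 h compound exposure of ME-180 AP-1-bla cells at 37 °C.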

[19] = qHTS assay to identify small molecule agonists of the AP-1 signaling pathway (AID 1159526; calls by dose curve)
[20] = qHTS assay to identify small molecule agonists of the NFkB signaling pathway (AID 1159509; active = well fitted curve in the direction sought with a large enough effect in the signal ratio in the repeat runs, not every such curve was filed as active; the % refers to the signal ratio; also: series mostly up to about 61 µM)
Summary of the method: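 Beta-lactamase reporter assay run in quantitative high-throughput format on an NF-kB-responsive ME-180 line, with 5 hr compound treatment and a FRET-based blue/green fluorescence readout.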

Compound | Potency [1] | Potency [2] | Potency [3] | Potency [4] | Potency [5] | Potency [6] | outcome [7] | Potency [8] | Potency [9] | Potency [10] | Potency [11] | Potency [12] | Potency [13] | Potency [14] | Potency [15] | Potency [16] | Potency [17] | Potency [18] | Potency [19] | outcome [20]
CCCCCCCC(=O)OCC(COC(=O)CCCCCCC)OC(=O)CCCCCCC | inactive | inactive | inactive | inactive | inactive | inactive | inactive | inactive | inactive | inactive | inactive | inactive | inactive | inactive | inactive | inactive | inactive | inactive | inactive | –
Nc1c(N=Nc2ccc(-c3ccc(N=Nc4cc(S(=O)(=O)O)c5ccccc5c4N)cc3)cc2)cc(S(=O)(=O)O)c2ccccc12 | inactive | inactive | inactive | inactive | inactive | inactive | inactive | inactive | – | inactive | inactive | inactive | – | – | – | – | – | inactive | – | inactive
COc1ccc(C(Cl)=C(c2ccc(OC)cc2)c2ccc(OC)cc2)cc1 | inactive | inactive | inactive | inactive | – | inactive | – | inactive | inactive | inactive | inactive | inactive | inactive | inactive | inactive | inactive | 19.2 µM (active) | inactive | inactive | –
C=C1CC[C@H](O)C/C1=C\C=C1/CCC[C@]2(C)[C@@H]([C@H](C)CCCC(C)C)CC[C@@H]12 | – | – | 43.2 µM (active) | – | – | 48.5 µM (active) | inactive | 48.5 µM (active) | – | – | – | – | – | – | – | 60.6 µM (active) | – | inactive | – | inactive
CC12CCC(CC1)C(C)(C)O2 | inactive | inactive | inactive | inactive | inactive | inactive | inactive | inactive | inactive | inactive | inactive | inactive | inactive | inactive | inactive | inactive | inactive | inactive | inactive | –
C1=CC2C3C=CC(C3)C2C1 (centres undefined) | – | – | – | – | – | – | – | inactive | – | – | inactive | – | – | – | – | inactive | inactive | inactive | – | inactive
OC[C@H]1O[C@H](O[C@]2(CCl)O[C@H](CCl)[C@@H](O)[C@@H]2O)[C@H](O)[C@@H](O)[C@H]1Cl | inactive | inactive | inactive | inactive | – | inactive | – | inactive | inactive | inactive | inactive | inactive | inactive | inactive | inactive | inactive | inactive | inactive | inactive | –
Cc1cn([C@H]2C=C[C@@H](CO)O2)c(=O)[nH]c1=O | inactive | inactive | inactive | inactive | inactive | inactive | inactive | inactive | inactive | inactive | inactive | inactive | inactive | inactive | inactive | inactive | inactive | inactive | inactive | –
O=C(Nc1ncc([N+](=O)[O-])s1)c1cccs1 | – | inactive | – | inactive | inactive | – | inactive | – | inactive | inactive | – | – | – | – | – | 13.3 µM (active) | inactive | – | – | inactive
C1CCC(C(CC2CCCCN2)C2CCCCC2)CC1 (centres undefined) | 26.6 µM (active) | – | – | – | – | 23.7 µM (active) | – | – | inactive | 21.3 µM (active) | – | 21.3 µM (active) | – | – | – | 26.6 µM (active) | – | 23.9 µM (active) | – | inactive
Nc1ccc([N+](=O)[O-])cc1O | inactive | – | – | – | – | – | – | – | – | – | – | – | – | – | – | inactive | inactive | inactive | inactive | inactive
NC(CO)(CO)CO | inactive | – | inactive | – | – | inactive | – | inactive | inactive | inactive | inactive | inactive | inactive | inactive | inactive | inactive | inactive | inactive | inactive | –
CN(C)CCOC(C)(c1ccccc1)c1ccccn1 (centres undefined) | inactive | inactive | – | inactive | inactive | inactive | inactive | inactive | inactive | inactive | inactive | inactive | inactive | inactive | inactive | inactive | inactive | inactive | inactive | –
C/C=C/C=C/C(=O)O | inactive | – | inactive | – | – | inactive | – | inactive | inactive | inactive | inactive | inactive | inactive | inactive | inactive | inactive | inactive | inactive | inactive | –
CC(C)NCC(O)c1ccc(O)c(O)c1 (centres undefined) | inactive | – | inactive | – | – | inactive | – | inactive | inactive | inactive | inactive | inactive | inactive | inactive | inactive | inactive | inactive | inactive | inactive | –
Cc1cccc(C)c1 | inactive | inactive | – | inactive | – | inactive | – | inactive | inactive | inactive | inactive | inactive | inactive | inactive | inactive | inactive | inactive | inactive | inactive | –
F[B-](F)(F)F | inactive | – | inactive | – | – | inactive | – | inactive | inactive | inactive | inactive | inactive | inactive | inactive | inactive | inactive | inactive and 49.2 µM (active) | inactive | inactive | –
